According to PubChem BioAssay (EPA / NIEHS):
Where “and” joins values, the source holds several entries; their conditions need not be identical. Identical values can stand only once. Inconclusive results are not listed. Some compounds were tested as several samples or in several runs, with calls that do not always agree. Calls of active or inactive are those of the source. The calls were made as follows, unless noted: active = hit-call score of the fitted dose curve at least 0.9, where 1 is the maximum; inconclusive = response in the unintended direction; inactive = score below 0.9.

Legend:
[1] = test system: guinea pig Dopamine Transporter (DAT), gene 100714898; assay: NVS_TR_gDAT: NovaScreen (NVS) Transporter Assay for guinea pig Dopamine Transporter (DAT) (AID 2283369);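 also: active compounds lower bound radioligand signal relative to DMSO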
Outline: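 Guinea pig striatal membranes, cell-free radioligand binding with filter-based scintillation counting, read 2 h after dosing. Loss of signal versus DMSO baseline; single-concentration primary (25 uM) then concentration-response up to 50 uM.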

[2] = target: human Dopamine Transporter (DAT), SLC6A3 (gene 6531) (UniProt Q01959); assay: NVS_TR_hDAT: NovaScreen (NVS) Transporter Assay for human Dopamine Transporter (DAT) (AID 2283374);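 also: activity means loss of bound radioligand signal relative to DMSO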
Sequence of human Dopamine Transporter (DAT), SLC6A3 (gene 6531) (Q01959 whole entry, looked up): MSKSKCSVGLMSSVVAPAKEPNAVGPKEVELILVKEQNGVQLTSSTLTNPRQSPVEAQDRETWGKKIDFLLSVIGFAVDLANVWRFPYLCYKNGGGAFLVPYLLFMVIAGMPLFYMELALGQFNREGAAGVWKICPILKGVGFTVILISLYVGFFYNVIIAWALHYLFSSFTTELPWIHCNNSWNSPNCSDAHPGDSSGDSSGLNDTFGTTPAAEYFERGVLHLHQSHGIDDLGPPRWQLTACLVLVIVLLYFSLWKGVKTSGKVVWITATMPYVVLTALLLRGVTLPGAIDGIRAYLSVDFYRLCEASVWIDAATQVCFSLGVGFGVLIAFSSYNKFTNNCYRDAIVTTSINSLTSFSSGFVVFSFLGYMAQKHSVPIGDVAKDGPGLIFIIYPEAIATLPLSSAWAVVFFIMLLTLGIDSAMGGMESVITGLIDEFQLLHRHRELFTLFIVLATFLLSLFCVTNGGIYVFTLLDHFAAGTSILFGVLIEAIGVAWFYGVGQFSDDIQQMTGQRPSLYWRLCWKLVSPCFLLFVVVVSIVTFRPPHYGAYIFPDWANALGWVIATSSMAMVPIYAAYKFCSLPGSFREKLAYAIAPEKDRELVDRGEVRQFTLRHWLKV
Outline: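 Cell-free radioligand binding to extracted human DAT protein, read 1 h after dosing by filter-based scintillation counting. Loss of specific binding scored against DMSO baseline; primary screen in duplicate at 25 uM, actives then run in concentration series.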

[3] = target: human Norepinephrine Transporter (NET), SLC6A2 (gene 6530) (UniProt P23975); assay: NVS_TR_hNET: NovaScreen (NVS) Transporter Assay for human Norepinephrine Transporter (NET) (AID 2283377);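 also: cell-free membrane protein extracted from CHO cells expressing human NET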
Sequence of human Norepinephrine Transporter (NET), SLC6A2 (gene 6530) (P23975 whole entry, looked up): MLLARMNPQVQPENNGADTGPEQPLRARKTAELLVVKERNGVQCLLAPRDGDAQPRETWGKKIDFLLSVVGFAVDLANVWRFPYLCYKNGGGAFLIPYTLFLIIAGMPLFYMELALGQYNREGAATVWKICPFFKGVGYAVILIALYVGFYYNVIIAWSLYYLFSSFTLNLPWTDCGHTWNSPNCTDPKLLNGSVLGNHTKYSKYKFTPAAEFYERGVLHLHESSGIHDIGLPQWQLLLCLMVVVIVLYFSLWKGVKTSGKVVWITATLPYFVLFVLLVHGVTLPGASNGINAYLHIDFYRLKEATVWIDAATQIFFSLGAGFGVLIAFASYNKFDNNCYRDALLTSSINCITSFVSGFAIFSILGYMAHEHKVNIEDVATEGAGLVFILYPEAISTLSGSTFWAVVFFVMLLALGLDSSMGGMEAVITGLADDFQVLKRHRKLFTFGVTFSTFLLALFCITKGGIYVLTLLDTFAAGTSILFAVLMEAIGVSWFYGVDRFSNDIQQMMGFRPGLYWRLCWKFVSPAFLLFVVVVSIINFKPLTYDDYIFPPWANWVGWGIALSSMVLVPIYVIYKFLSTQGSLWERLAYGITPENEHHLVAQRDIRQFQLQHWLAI
Outline: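 Radioligand binding to human NET in cell-free CHO-derived protein preparations, read by filter-based scintillation counting 1 hour after dosing. Loss of signal versus DMSO baseline indicated displacement; primary screening in duplicate at 25 uM, actives then titrated.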

[4] = target: Peroxisome proliferator-activated receptor gamma (Homo sapiens) (UniProt P37231); assay: NVS_NR_hPPARg: NovaScreen (NVS) Nuclear Receptor Binding Assay for human Peroxisome Proliferator-activated Receptor gamma (PPARg) (AID 2283370)
Sequence of Peroxisome proliferator-activated receptor gamma (Homo sapiens) (P37231 whole entry, looked up, the tested form may be a part): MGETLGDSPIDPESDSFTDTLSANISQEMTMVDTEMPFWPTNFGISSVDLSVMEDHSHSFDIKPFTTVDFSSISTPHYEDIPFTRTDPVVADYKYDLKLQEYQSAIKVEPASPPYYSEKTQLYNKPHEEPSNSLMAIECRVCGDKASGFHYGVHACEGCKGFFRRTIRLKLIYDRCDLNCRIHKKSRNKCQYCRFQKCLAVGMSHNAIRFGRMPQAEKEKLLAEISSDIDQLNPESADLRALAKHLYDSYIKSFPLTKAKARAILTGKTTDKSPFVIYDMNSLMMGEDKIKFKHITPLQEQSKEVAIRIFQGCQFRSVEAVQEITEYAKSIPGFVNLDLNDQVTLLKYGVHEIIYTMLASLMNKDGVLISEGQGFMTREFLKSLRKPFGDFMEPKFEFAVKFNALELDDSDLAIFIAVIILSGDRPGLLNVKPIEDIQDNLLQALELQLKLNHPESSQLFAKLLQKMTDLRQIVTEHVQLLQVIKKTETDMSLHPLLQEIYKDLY
Outline: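 Cell-free fluorescence polarization binding to human PPARg protein, read 2 h after dosing. Primary screen in duplicate at 25 uM, actives followed in concentration series; loss of signal relative to DMSO scored.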

[5] = target: Retinoic acid receptor RXR-alpha (Homo sapiens) (UniProt P19793); assay: OT_NURR1_NURR1RXRa_1440: Odyssey Thera (OT) 24-hour HEK293T Protein Complementation Assay for Nurr1/retinoid X receptor (RXR) (AID 2283386)
Sequence of Retinoic acid receptor RXR-alpha (Homo sapiens) (P19793 whole entry, looked up, the tested form may be a part): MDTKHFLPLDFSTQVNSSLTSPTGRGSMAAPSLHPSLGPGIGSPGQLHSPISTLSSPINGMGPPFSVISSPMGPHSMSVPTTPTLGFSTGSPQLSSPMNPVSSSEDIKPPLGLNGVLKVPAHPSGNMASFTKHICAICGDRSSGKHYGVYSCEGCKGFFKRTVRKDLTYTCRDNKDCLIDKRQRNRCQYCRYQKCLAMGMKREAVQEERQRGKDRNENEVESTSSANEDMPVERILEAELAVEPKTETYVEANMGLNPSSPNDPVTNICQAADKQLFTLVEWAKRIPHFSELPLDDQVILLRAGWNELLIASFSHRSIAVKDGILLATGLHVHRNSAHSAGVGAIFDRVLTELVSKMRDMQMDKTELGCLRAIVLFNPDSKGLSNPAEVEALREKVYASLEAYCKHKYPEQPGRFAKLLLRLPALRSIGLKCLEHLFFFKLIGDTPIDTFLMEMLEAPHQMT
Outline: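 HEK293T cells were dosed with compound and read 24 h later by fluorescence intensity in a protein-fragment complementation format, where Nurr1–RXRα interaction reconstitutes a split reporter. Activity was fitted as gain of signal relative to DMSO baseline.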

[6] = target: Peroxisome proliferator-activated receptor gamma (Homo sapiens) (UniProt P37231); assay: OT_PPARg_PPARgSRC1_0480: Odyssey Thera (OT) 8-hour Protein-Complementation Assay for Peroxisome Proliferator-activated Receptor Gamma / SRC-1 Co-activator (AID 2283387)
Outline: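 HEK293T transiently transfected with PPARg and SRC-1 fused to Venus YFP fragments, compounds 8 h at 37C. Fixed, Draq5-stained cells imaged; nuclear/cytoplasmic 488 nm fluorescence ratio over at least 350 cells per image; gain fitted versus DMSO.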

[7] = target: Peroxisome proliferator-activated receptor gamma (Homo sapiens) (UniProt P37231); assay: OT_PPARg_PPARgSRC1_1440: Odyssey Thera (OT) 24-hour Protein-Complementation Assay for Peroxisome Proliferator-activated Receptor Gamma/ SRC-1 Co-activator (AID 2283388)
Outline: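 HEK293T transiently transfected with PPARg/SRC-1 split-Venus YFP fusions 48 h before dosing, then treated 24 h at 37C. Fixed cells imaged; nuclear/cytoplasmic 488 nm fluorescence ratio, gain of signal versus DMSO.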

[8] = target: Norway rat Vesicular Monoamine Transporter (VMAT2), neurotransmitter transporter, Slc18a2 (gene 25549) (UniProt Q01827); assay: NVS_TR_rVMAT2: NovaScreen (NVS) Transporter Assay for Norway rat Vesicular Monoamine Transporter (VMAT2), neurotransmitter transporter (AID 2283376);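 also: actives lower the bound radioligand signal below the DMSO level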
Sequence of Norway rat Vesicular Monoamine Transporter (VMAT2), neurotransmitter transporter, Slc18a2 (gene 25549) (Q01827 whole entry, looked up): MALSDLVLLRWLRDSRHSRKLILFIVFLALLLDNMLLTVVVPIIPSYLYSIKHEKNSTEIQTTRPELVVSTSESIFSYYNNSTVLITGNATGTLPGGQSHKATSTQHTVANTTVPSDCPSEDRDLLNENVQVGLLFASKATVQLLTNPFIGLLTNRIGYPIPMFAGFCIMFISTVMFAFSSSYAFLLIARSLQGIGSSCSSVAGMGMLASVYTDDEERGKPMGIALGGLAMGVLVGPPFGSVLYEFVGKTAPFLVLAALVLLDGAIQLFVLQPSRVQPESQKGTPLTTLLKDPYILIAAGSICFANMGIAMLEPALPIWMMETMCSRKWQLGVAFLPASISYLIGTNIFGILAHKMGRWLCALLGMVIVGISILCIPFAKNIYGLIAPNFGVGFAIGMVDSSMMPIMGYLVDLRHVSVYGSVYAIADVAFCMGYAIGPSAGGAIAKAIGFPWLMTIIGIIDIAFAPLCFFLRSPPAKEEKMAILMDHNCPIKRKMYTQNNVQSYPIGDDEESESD
Outline: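 Rat forebrain tissue preparation used in a cell-free radioligand binding format; displacement read by filter-based scintillation counting 1 hour after dosing. Primary screen in duplicate at 25 uM, actives then run in concentration series; loss of signal versus DMSO baseline.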

[9] = target: Estrogen receptor beta (Homo sapiens) (UniProt Q92731); assay: OT_ER_ERbERb_1440: Odyssey Thera (OT) 24-hour HEK293T Protein-Complementation Assay for Estrogen Receptor-beta/-beta Homodimer (AID 2283380);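 also: fluorescence gain from ER beta LBD homodimer complementation read by laser scanning cytometry; scored as signal increase over DMSO baseline for both agonists and antagonists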
Sequence of Estrogen receptor beta (Homo sapiens) (Q92731 whole entry, looked up, the tested form may be a part): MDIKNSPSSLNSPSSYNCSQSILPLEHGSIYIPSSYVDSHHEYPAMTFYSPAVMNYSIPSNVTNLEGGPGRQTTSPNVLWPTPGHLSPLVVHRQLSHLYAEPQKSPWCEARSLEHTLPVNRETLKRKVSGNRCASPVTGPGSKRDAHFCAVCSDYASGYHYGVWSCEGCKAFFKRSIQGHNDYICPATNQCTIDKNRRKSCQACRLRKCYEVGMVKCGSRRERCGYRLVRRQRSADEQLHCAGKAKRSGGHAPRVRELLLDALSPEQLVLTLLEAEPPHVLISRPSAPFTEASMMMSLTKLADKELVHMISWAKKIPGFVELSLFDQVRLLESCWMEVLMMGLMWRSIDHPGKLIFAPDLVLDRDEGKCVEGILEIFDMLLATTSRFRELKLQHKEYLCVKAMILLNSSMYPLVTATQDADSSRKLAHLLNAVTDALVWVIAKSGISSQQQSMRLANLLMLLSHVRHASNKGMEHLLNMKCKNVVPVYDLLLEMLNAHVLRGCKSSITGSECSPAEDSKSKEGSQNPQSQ
Outline: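 HEK293T cells stably expressing human ER-beta LBD (aa 310-547) PCA homodimer pair, dosed 24 h; formaldehyde-fixed, Draq5-stained. Readout: increase in nuclear (agonist) or nuclear plus cytoplasmic (antagonist) fluorescence intensity versus DMSO, gain-of-signal fitting.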

[10] = target: Retinoic acid receptor RXR-alpha (Homo sapiens) (UniProt P19793); assay: OT_NURR1_NURR1RXRa_0480: Odyssey Thera (OT) 8-hour HEK293T Protein Complementation Assay for Nurr1/retinoid X receptor (RXR) (AID 2283385)
Outline: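 HEK293T cells expressing Nurr1 and RXRα fused to reporter fragments were dosed with compound for 8 hours. Complex formation was read as fluorescence intensity and analysed as gain of signal against DMSO as baseline.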

[11] = target: Bile acid receptor (Homo sapiens) (UniProt Q96RI1); assay: OT_FXR_FXRSRC1_0480: Odyssey Thera (OT) 8-hour HEK293T Protein-Complementation Assay for Farnesoid X receptor/SRC-1 Co-activator (AID 2283383)
Sequence of Bile acid receptor (Homo sapiens) (Q96RI1 whole entry, looked up, the tested form may be a part): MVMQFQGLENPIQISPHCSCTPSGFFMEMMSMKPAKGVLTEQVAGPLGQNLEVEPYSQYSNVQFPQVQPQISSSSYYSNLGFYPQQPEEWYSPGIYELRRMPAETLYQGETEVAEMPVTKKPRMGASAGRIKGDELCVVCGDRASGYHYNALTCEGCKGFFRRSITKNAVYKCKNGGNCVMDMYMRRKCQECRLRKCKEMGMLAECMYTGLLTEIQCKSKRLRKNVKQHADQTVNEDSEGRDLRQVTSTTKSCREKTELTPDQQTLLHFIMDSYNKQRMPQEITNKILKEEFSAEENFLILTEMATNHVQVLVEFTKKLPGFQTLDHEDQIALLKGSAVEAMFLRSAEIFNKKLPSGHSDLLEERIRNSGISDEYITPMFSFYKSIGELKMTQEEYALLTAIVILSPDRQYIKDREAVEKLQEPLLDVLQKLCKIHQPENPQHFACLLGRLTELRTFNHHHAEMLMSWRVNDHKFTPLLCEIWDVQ
Outline: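 HEK293T cells expressing FXR and SRC-1 fused to reporter fragments were dosed with compound for 8 h; fluorescence from the reconstituted reporter marked co-activator recruitment. Gain of signal was fitted against the DMSO baseline.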

[12] = CEETOX_H295R_11DCORT: CeeTox H295R High-throughput Steroidogenesis Assay for 11-Deoxycortisol (11DCORT) (AID 2283432; active = hit-call score of the fitted dose curve at least 0.9, where 1 is the maximum; inactive = score below 0.9;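 as to AC50: 11-deoxycortisol secreted into the medium measured by LC-MS/MS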); conditions: actives raise or lower the signal
Outline: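 H295R cells prestimulated 48 h with 10 uM forskolin, then exposed 48 h to chemical in 0.1% DMSO. 11-Deoxycortisol in medium quantified by HPLC-MS/MS after MTBE extraction; bidirectional fit versus DMSO. MTT viability read in same wells.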

[13] = CEETOX_H295R_OHPREG: CeeTox H295R High-throughput Steroidogenesis Assay for OH-Pregnenolone (OHPREG) (AID 2283434; active = hit-call score of the fitted dose curve at least 0.9, where 1 is the maximum; inactive = score below 0.9); conditions: actives raise or lower the signal
Outline: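 Human adrenal H295R cells were prestimulated 48 h with 10 uM forskolin, then exposed 48 h to chemical in 0.1% DMSO. Medium 17alpha-hydroxypregnenolone was quantified by HPLC-MS/MS after MTBE extraction; bidirectional fitting versus DMSO baseline.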

[14] = target: Estrogen receptor (Homo sapiens) (UniProt P03372); assay: OT_ERa_GFPERaERE_0480: Odyssey Thera (OT) 8-hour HeLa Transcription Induction Assay for Estrogen Receptor (AID 2283381; active = hit-call score of the fitted dose curve at least 0.9, where 1 is the maximum; inactive = score below 0.9)
Sequence of Estrogen receptor (Homo sapiens) (P03372 whole entry, looked up): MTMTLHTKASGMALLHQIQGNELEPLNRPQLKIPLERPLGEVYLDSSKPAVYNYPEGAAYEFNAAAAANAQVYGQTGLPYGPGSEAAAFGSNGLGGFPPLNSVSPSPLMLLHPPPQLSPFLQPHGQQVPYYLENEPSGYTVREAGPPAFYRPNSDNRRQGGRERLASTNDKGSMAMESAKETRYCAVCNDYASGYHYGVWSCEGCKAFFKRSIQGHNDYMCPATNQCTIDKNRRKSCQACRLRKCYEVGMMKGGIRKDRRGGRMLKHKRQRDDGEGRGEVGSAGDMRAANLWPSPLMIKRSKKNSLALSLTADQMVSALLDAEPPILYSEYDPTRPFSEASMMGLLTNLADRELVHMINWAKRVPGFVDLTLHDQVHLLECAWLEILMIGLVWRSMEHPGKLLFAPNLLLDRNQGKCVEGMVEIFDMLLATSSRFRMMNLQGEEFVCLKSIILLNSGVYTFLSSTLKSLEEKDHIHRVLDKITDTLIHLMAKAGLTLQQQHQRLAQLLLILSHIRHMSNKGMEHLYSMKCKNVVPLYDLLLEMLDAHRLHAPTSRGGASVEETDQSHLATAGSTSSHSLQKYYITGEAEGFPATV
Outline: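 HeLa cells dosed with compound and imaged by fluorescence microscopy at 8 h; GFP induction from an ERE reporter quantified by high-content image analysis and fitted as gain of signal against DMSO baseline.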

[15] = target: Estrogen receptor (Homo sapiens) (UniProt P03372); assay: OT_ERa_GFPERaERE_0120: Odyssey Thera (OT) 2-hour HeLa Transcription Induction Assay for Estrogen Receptor (AID 2283382)
Outline: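 HeLa cells were dosed with test chemical and read 2 hours later for GFP-ERα/ERE-linked fluorescent protein induction by fluorescence microscopy. Gain-of-signal was fitted relative to DMSO baseline, quantified by high content image analysis.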

[16] = target: Bile acid receptor (Homo sapiens) (UniProt Q96RI1); assay: OT_FXR_FXRSRC1_1440: Odyssey Thera (OT) 24-hour HEK293T Protein-Complementation Assay for Farnesoid X receptor/SRC-1 Co-activator (AID 2283384)
Outline: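 HEK293T cells were dosed with compound and read 24 h later by fluorescence intensity from protein-fragment complementation reporting FXR/SRC-1 co-activator interaction. Gain of signal was fitted relative to DMSO negative control as baseline.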

[17] = target: guinea pig Sigma Receptor, Non-selective Binding, SIGMAR1 (gene 100135589) (UniProt Q60492); assay: NVS_OR_gSIGMA_NonSelective: NovaScreen (NVS) Nuclear Receptor Binding Assay for guinea pig Sigma Receptor, Non-selective Binding (AID 2283367)
Sequence of guinea pig Sigma Receptor, Non-selective Binding, SIGMAR1 (gene 100135589) (Q60492 whole entry, looked up): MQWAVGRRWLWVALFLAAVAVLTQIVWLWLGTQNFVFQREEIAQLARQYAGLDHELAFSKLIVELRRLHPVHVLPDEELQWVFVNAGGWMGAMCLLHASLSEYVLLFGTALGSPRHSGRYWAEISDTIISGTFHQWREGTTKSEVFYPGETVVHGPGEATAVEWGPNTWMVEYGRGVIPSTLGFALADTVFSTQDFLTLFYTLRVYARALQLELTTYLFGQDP
Outline: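 Guinea pig brain membranes, cell-free radioligand binding; read 1 h after dosing by filter-based scintillation counting. Loss of signal vs DMSO baseline taken as displacement. Primary screen single concentration 25 uM in duplicate; actives retested in concentration series.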

[18] = target: rat Serotonin Transporter (SERT), Slc6a4 (gene 25553) (UniProt P31652); assay: NVS_TR_rSERT: NovaScreen (NVS) Transporter Assay for rat Serotonin Transporter (SERT) (AID 2283375)
Outline: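 Rat forebrain membranes; radioligand displacement at SERT read by filter-based scintillation counting, 1 h after dosing. Screened in duplicate at 25 uM, actives then run in concentration series; loss of signal versus DMSO baseline.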

Measured: AC50

Oc1ccc(Cc2ccc(O)cc2)cc1
active: [1] 10.1 µM | [2] 9.05 µM | [3] 25 µM

COc1ccccc1N
inactive: [4] | [5] | [6] | [7]

Oc1cc(Cl)c(Cl)cc1Cl
inactive: [4] | [8] | [10] | [6] | [7]
active: [3] 10.8 µM | [9] 75.1 µM | [10] 78.3 µM | [5] 81.6 µM and 83.4 µM

O=C(O)COc1cc(Cl)c(Cl)cc1Cl
inactive: [8] | [9] | [11] | [5] | [6] | [7]
active: [4] 7.47 µM

O=[N+]([O-])c1ccc(Nc2ccccc2)cc1
active: [1] 4.24 µM | [2] 5.62 µM | [3] 20.4 µM
inactive: [12] | [13]

O=S1OC[C@@H]2[C@H](CO1)[C@]1(Cl)C(Cl)=C(Cl)[C@@]2(Cl)C1(Cl)Cl (stereo partly specified)
active: [4] 14.9 µM | [14] 12.6 µM | [11] 43.3 µM | [16] 68.1 µM | [10] 91.8 µM | [12] 39.7 µM | [13] 12.1 µM
inactive: [15] | [5] | [6] | [7]

Oc1cccc(-c2ccccc2)c1
inactive: [8] | [3] | [12] | [13]
active: [1] 13.9 µM | [2] 10.6 µM

CCOC(=O)CCN(SN(C)C(=O)Oc1cccc2c1OC(C)(C)C2)C(C)C
active: [17] 15.8 µM | [3] 9.18 µM

CC(C)=CC1C(C(=O)OCc2cccc(Oc3ccccc3)c2)C1(C)C (stereo unspecified)
active: [2] 17.2 µM | [16] 12.3 µM | [12] 29.3 µM | [13] 25.7 µM
inactive: [9] | [14] | [15] | [11] | [10] | [5]

COCCl
inactive: [9] | [11] | [16] | [6] | [7]
active: [4] 4.2 µM

Cc1cc(Cl)ccc1OC(C)C(=O)O (stereo unspecified)
inactive: [4] | [9] | [14] | [15] | [10] | [6] | [7]

CCOCn1c(-c2ccc(Cl)cc2)c(C#N)c(Br)c1C(F)(F)F
inactive: [4] | [14] | [15] | [6] | [7]
active: [9] 12.6 µM | [11] 12.3 µM | [16] 3.05 µM | [10] 9.59 µM | [5] 25.2 µM | [12] 15.3 µM | [13] 6.2 µM

O=[N+]([O-])c1cccc2ccccc12
active: [18] 9.17 µM

Oc1c(Br)cc(Br)cc1Br
inactive: [4] | [9] | [14] | [15] | [10] | [5] | [6] | [7]

CC(C)N(C(=O)CCl)c1ccccc1
active: [1] 11.8 µM | [2] 11.1 µM
inactive: [4] | [9] | [14] | [15] | [6] | [7]

Cc1ccccc1OP(=O)(Oc1ccccc1)Oc1ccccc1
active: [1] 13.9 µM | [2] 2.25 µM

Cc1ccc(OP(=O)(Oc2ccc(C)cc2C)Oc2ccc(C)cc2C)c(C)c1
active: [2] 17.4 µM | [3] 1.47 µM

O=C(O)C1(c2ccc3c(c2)OC[C@H](Cc2ccc(-c4ccccc4)cc2)[C@H]3O)CCCC1
inactive: [6] | [7]
active: [3] 5.29 µM | [11] 77 µM | [16] 90 µM | [10] 76.2 µM and 86.6 µM | [5] 79.5 µM and 87.5 µM

CC1(C)[C@H](C(=O)O[C@H](C#N)c2cccc(Oc3ccccc3)c2)[C@@H]1/C=C(\Cl)C(F)(F)F
inactive: [3] | [9] | [11] | [16] | [6] | [7]
